From PubChem BioAssay (Tox21)
Records with an inconclusive call do not appear. Where a call stands in place of a potency, no number is given. The source made the active and inactive calls. The call rests on the fitted dose curve; in most records, active means well fitted cell-killing curve with a large enough effect in the repeat runs; inconclusive means weak or mixed curves, or effect the other way; inactive means flat fitted curve, though single readings scatter.

Legend:
[1] = cAMP Responsive Elements (CRE) small molecule antagonists, cell-based qHTS assay: qHTS cell viability counter screen (AID 2060913); further: nearly all actives have a fitted effect of over 40% in size
How it was run: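 CRE-bla HEK293T cells (2,000/well, 18 h) given compound plus NKH477 0.25 uM final for 3 h at 37C; viability counter-screen by CellTiter-Glo luminescence in same wells after 30 min.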

[2] = cAMP Responsive Elements (CRE) small molecule agonists, cell-based qHTS assay: qHTS cell viability counter screen (AID 2060914); further: nearly all actives have a fitted effect of over 50% in size
How it was run: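 Cytotoxicity was measured as ATP luminescence (CellTiter-Glo, 30 min at room temperature) in the same wells as the CRE-bla FRET read-out. HEK293T CRE-bla cells had 3 h compound exposure at 37C/5% CO2.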

Row | Structure (SMILES) | Potency [1] | Potency [2]
1 | CCCCNS(=O)(=O)c1ccccc1 | inactive | inactive
2 | C=CCCCCCCCCC(=O)OCC | inactive | inactive
3 | CC(C)C(C)C | inactive | inactive
4 | N#[N+]c1ccc2c(S(=O)(=O)[O-])cccc2c1O | inactive | inactive
5 | Nc1c(Br)cc([N+](=O)[O-])cc1Br | inactive | inactive
